Screening data as filed in PubChem.
CYP2C19 inhib: inhibitors of human CYP2C19; inhibition, % at 5 µM; actives 21% (n = 96,000); P33261; CYP2C19 Supersomes, luciferin-H EGE luminescence, 30 min;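 active = CYP2C19 inhibition above a set limit at 5 µM in the primary screen, cut at about 50% in these data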;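 also: plate controls were negative control wells for no effect and 2.5 mM tranylcypromine positive control for full effect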
CYP2C19 activ: increases human CYP2C19 enzyme activity; P33261; recombinant CYP2C19, luciferin-H EGE luminescence; hits give high values; 0 = fully inhibited enzyme, 1 = untreated enzyme; activation factor at 5 µM; 96,000 tested, under 10 active;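 active = activation factor of at least 2 at 5 µM in the primary screen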;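 also: 0 = wells with 2.5 mM tranylcypromine and 1 = vehicle-only wells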
PLAP activator: activates human placental alkaline phosphatase | AID 696 | P05187 | activation fold at 20 µM | actives 1.2% (n = 96,000) | purified PLAP enzyme, luminescent substrate read-out; hits give high values; in the data active = activation fold above about 2
Target sequence (P05187 whole entry, looked up): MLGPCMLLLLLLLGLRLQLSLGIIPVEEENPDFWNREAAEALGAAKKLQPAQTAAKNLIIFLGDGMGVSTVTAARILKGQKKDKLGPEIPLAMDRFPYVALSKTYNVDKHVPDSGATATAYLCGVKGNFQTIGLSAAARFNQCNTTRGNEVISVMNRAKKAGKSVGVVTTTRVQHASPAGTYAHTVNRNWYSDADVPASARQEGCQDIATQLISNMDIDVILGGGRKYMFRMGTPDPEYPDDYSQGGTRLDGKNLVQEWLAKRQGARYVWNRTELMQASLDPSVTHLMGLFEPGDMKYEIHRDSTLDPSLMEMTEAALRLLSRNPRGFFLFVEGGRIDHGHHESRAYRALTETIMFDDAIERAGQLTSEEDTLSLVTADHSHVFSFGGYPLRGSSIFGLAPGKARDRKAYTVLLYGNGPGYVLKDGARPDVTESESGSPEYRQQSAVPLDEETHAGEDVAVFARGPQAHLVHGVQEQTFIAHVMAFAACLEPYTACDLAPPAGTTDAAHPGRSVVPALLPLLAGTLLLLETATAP
CYP2C9 act: activators of human CYP2C9; actives 1.4% (n = 96,000); AID 1024; activation factor at 5 µM; recombinant CYP2C9, luciferin-H conversion, luminescence; hits give high values; factor 1 = untreated enzyme, 0 = blocked;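 active = activation factor of 2 or more for CYP2C9 at a 5 µM dose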;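 also: 0 = sulfaphenazole-blocked wells and 1 = vehicle-only wells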
CYP2C9 inh: inhibitors of human CYP2C9; inhibition, % at 5 µM; CYP2C9 Supersomes, luciferin-H conversion, luminescence; actives 20% (n = 96,000);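 active = blocking of liver enzyme CYP2C9 beyond about 50% at 5 µM, limit read from the data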
* = called active by the depositor. Compounds with a hit are over-represented: about 31% of the library has one in this group of screens.

SMILES	CYP2C19 inhib	CYP2C19 activ	PLAP activator	CYP2C9 act	CYP2C9 inh
CC1=C(C(=O)OC2CCCCC2)C(c2ccco2)n2ncnc2N1 (centres undefined)	72.7*	0.3	1.1	0.5	52.2*
CCOC(=O)CSc1nnc(CNC(=O)c2ccc(S(=O)(=O)N3CCCCC3)cc2)n1C	11.0	0.9	1.2	0.9	14.5
O=C(Cn1cnc2ccccc2c1=O)NCc1ccc2c(c1)OCO2	5.7	0.9	0.7	0.9	7.8
COc1cc(/C=N/NC(=O)COc2ccc(Cl)cc2)ccc1OS(=O)(=O)c1ccc(C)cc1	36.8	0.6	1.4	0.4	64.5*
CCOC(=O)c1c(C)oc(NC(=O)COc2ccc(Cl)cc2C)c1C#N	13.2	0.9	1.4	0.4	56.3*
c1ccc2sc(N3CN(CCN4CCOCC4)CN(c4nc5ccccc5s4)C3)nc2c1	33.8	0.7	1.8	0.8	24.1
Cc1cc(C(C)(C)C)cc(C)c1COC(=O)C1CCC(=O)N1 (centres undefined)	62.6*	0.4	1.6	0.7	34.0
Cc1ccc(C2CC(c3cccs3)=NN2C(=O)c2ccc(Br)o2)cc1 (centres undefined)	30.2	0.7	1.1	0.6	42.6
Cc1cc(C(=O)NCc2ccccc2)no1	0.4	1	1.1	0.9	8.2
Cc1cccc(-c2nc(CS(=O)CC(=O)N3CCCCC3)c(C)o2)c1 (centres undefined)	23.2	0.8	1.4	0.3	69.9*
Cc1cc(NC(=O)Cn2nnc3sc4c(c3c2=O)CCC(C(C)(C)C)C4)no1 (centres undefined)	32.4	0.7	1.2	0.4	56.6*
Cc1cc(C)c(S(=O)(=O)c2ccccc2C)c(Cl)n1	66.0*	0.3	0.9	3.6*	-255.8
COC(=O)CC1SC(=O)NC1=Nc1ccc(C)cc1 (centres undefined)	75.4*	0.2	1.1	0.8	22.9
CN(Cc1ccccc1)c1ncnc2ccc(Br)cc12	96.6*	0	1.5	0.2	83.9*
COCCN(CCOC)S(=O)(=O)c1ccc(OC)cc1	43.2	0.6	1.2	1.3	-30.8
COc1ccc(-c2nnn(CC(=O)N(Cc3ccccc3Cl)C(C(=O)NCC3CCCO3)c3ccco3)n2)cc1OC (centres undefined)	19.1	0.8	2*	0.1	92.4*
CCOP(=O)(c1ccccc1)C1(O)CCCCC1 (centres undefined)	-10.8	1.1	1.2	1.1	-14.3
O=C1CC(c2cccc(Cl)c2)Cc2nc(N3CCOCC3)ncc21 (centres undefined)	71.9*	0.3	1.5	0.4	59.0*
Cc1cc(Br)ccc1OCC(=O)N(Cc1nc(-c2ccccc2)no1)C(C)C	27.6	0.7	1.4	0.6	38.4
O=C(Cn1c(=O)sc2ccccc21)N1CCOCC1	24.4	0.8	1	1.1	-6.2
CCSc1nnc(-c2ccccc2NC(=O)CC)c(=O)[nH]1	-12.9	1.1	1	0.8	24.9
CCCc1nc2ccccc2c(C(=O)O)c1CC	1.7	1	0.9	1	1.3
COc1cccc(CNC(=O)C2CCN(Cc3cnn(-c4ccccc4)c3-n3cccc3)CC2)c1	14.4	0.9	2.2*	0.8	23.5
CCOc1ccccc1NC(=O)CC1NCCNC1=O (centres undefined)	15.3	0.8	1.1	1.1	-14.1
NC1=NC2(CCCCC2)N=C(Nc2ccc(F)cc2F)N1	8.8	0.9	1	1	1.7
SMILES	CYP2C19 inhib	CYP2C19 activ	PLAP activator	CYP2C9 act	CYP2C9 inh
CCN(CC)c1ccc(NC(=O)Cn2cc3c(n2)CCC(C)C3)c(C)c1 (centres undefined)	10.2	0.9	1.3	1	-4.9
Cn1c(SCc2ccc(C#N)cc2)nnc1-c1cccc(Cl)c1	74.5*	0.3	1.1	0.5	47.0
O=C(CN1CCN(c2ncccn2)CC1)NCCC1=CCCCC1	53.5*	0.5	1.3	0.1	94.4*
CCCCn1c(SCC(=O)NCCOC)nc2ccc(N3CCOCC3)cc2c1=O	39.0	0.6	1.2	0.6	42.8
Cc1ccc(N(CC(=O)N2CCOCC2)S(C)(=O)=O)cc1C	-1.1	1	0.8	1	2.6
Cc1onc(-c2ccccc2Cl)c1C(=O)Nc1ccc(S(=O)(=O)NCC2CCCO2)cc1 (centres undefined)	29.2	0.7	1.1	0.3	67.0*
O=C1CC(c2cccc(Cl)c2)Cc2nc(N3CCN(c4ccccc4)CC3)ncc21 (centres undefined)	8.5	0.9	0.8	0.7	34.0
COc1cccc(-n2nc(C(=O)N3CC(C)CC(C)C3)c3ccccc3c2=O)c1 (centres undefined)	46.9	0.5	1.3	0.4	58.4*
O=C(CSC1=NCCS1)N1CCCC1	12.7	0.9	0.9	0.8	16.7
Cc1cc(NC(=O)C2(c3ccccc3)CCCC2)no1	42.0	0.6	1	0.7	29.0
COc1cc(S(=O)(=O)N2CCOCC2)ccc1NC(=O)CSc1nnc(N)s1	13.3	0.9	1	0.5	46.8
Cc1nc(C)c(C(=O)C2=C(O)C(=O)N(CCCn3ccnc3)C2c2ccc(Cl)cc2)s1 (centres undefined)	24.4	0.8	1.4	0.4	58.9*
COc1ccccc1N1CCN(C(=O)c2ccc(C(C)(C)C)cc2)CC1	75.2*	0.2	1.5	0.1	90.9*
Cc1cnn(Cc2ccccc2)c1N	30.1	0.7	0.8	1	4.2
Cc1ccc2[nH]c3c(=O)n(CCN4CCOCC4)cnc3c2c1	8.2	0.9	1	1	-4.4
Cc1cccc(-n2ccnc2SCC(=O)Nc2nnc(C)s2)c1	-6.6	1.1	1.1	1.4	-37.9
COc1cc(S(=O)(=O)NCCN2CCOCC2)c(OC)cc1Cl	64.6*	0.4	1.3	0.9	12.5
CC(C)(NO)/C(=N/O)c1cccs1	1.5	1	1.1	1	-3.9
Cc1ccc(/C=c2\sc3nc(-c4cccnc4)nn3c2=O)cc1	12.9	0.9	1.1	0.8	24.0
COc1ccccc1OCC(O)CN1C(=O)NC(C)(C)C1=O (centres undefined)	49.7	0.5	1	0.6	36.2
c1ccc(NC2=Nc3ccccc3CC2)cc1	67.7*	0.3	0.9	0.8	18.3
